In PubChem BioAssay AID485344 (National Center for Advancing Translational Sciences (NCATS), 2010):
Values joined by “and” are separate entries in the source; they are usually repeats but may differ in a detail not shown here. Equal values may be shown once. The campaign covered roughly 340,000 compounds. About 6,900 (2%) were called active. The sample holds actives, similar compounds and a random draw of the others, so the mix is not that of the screen. Cut-off read from the data, not from the text of the source: active = inhibition above about 30%; inactive = below that, where a call was filed. The source holds several records for some structures; these can differ, active in one and inactive in another.

Molecular target: D(2) dopamine receptor (Homo sapiens) (UniProt P14416)
Sequence (P14416 whole entry, looked up): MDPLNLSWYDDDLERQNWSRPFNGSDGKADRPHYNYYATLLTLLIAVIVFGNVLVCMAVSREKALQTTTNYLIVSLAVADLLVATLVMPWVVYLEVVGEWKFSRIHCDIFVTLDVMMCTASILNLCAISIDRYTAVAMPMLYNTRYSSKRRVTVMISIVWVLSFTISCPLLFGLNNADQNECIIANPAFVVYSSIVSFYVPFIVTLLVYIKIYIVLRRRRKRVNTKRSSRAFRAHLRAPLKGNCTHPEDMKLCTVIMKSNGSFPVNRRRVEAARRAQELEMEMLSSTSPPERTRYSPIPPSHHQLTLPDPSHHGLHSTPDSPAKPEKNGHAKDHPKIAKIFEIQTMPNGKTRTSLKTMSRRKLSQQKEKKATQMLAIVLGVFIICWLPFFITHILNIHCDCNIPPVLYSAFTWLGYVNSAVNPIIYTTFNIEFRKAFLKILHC
Assay: HTS Assay for Allosteric Antagonists of the Human D2 Dopamine Receptor: Primary Screen for Antagonists; note: 0% is about no effect
Details: HEK293 TREx D2 cells, calcium flux, dopamine EC80; at 10 µM; stronger effect = higher value
Summary of the method: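 HEK293 T-REx D2 cells, tet-induced, calcium dye no-wash. Cpd pintool add, 180 s kinetic, then EC80 DA, 180 s kinetic. Ca flux read.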

Compound | inhibition
Cc1cccc(-c2oc3ccc(-c4ccc5c(c4)OCO5)cc3c2C#Cc2cncn2C)c1 | 11.3% (inactive)
CCN(Cc1ccccc1)C(=O)Cc1ccc(OC)c(S(=O)(=O)N2CCOCC2)c1 | -8.71% (inactive)
Cc1ccc(C)c(NC(=O)C(c2ccccc2)N2CCN(CC(=O)NC3CC3)CC2)c1 (stereo not given) | 5.16% (inactive)
COc1cc(F)c(C2=CC(=O)CC(C)(C)C2)cc1F | -9.82% (inactive)
S=C(Nc1ccc(Br)cc1Cl)NC1CCN(Cc2ccccc2)CC1 | 70.2% (active)
Cc1cc(C(=O)OCC(=O)Nc2ccccc2Cl)c(C)o1 | 3.84% (inactive)
COc1ccc(S(=O)(=O)N2CCOCC2)cc1NC(=O)CSc1cc(C)ccc1C | -16% (inactive)
CCOc1ccc(NC(=O)Nc2cc(C)on2)cc1 | -12.8% (inactive)
O=C(Nc1ccc2c(c1)OCCO2)C1CCCC1 | 3.86% (inactive)
Cc1ccc(NC(=O)COC(=O)CNC(=O)c2ccc(Cl)cc2Cl)cc1S(=O)(=O)N1CCOCC1 | -10.2% (inactive)
CN1CCN(CCNC(=O)Nc2ccc([N+](=O)[O-])cc2)CC1 | 11.3% (inactive)
O=C(COC(=O)c1ccccc1Cl)NC1CCCCCCC1 | 40.2% (active)
O=C(CN1CCCSc2ccccc21)N1CCN(S(=O)(=O)c2ccccc2)CC1 | 3.3% (inactive)
Cc1c(NC(=S)Nc2ccccc2)c(=O)n(-c2ccccc2)n1C | -10.1% (inactive)
O=C(CSc1ccccc1)Nc1cccc(S(=O)(=O)N2CCOCC2)c1 | 12.8% (inactive)
Cn1c(CCN2CCCCCC2)nc2cc(NC(=O)Nc3ccccc3)ccc21 | 0.502% (inactive)
Cc1c(C(=O)NNC(=O)c2ccncc2)oc2ccccc12 | 13.9% (inactive)
CCCCN(CCCC)CC(O)Cn1c2ccccc2c(=O)c2ccccc21 (stereo not given) | 0.545% (inactive)
COCCNC(=O)C1CCN(C(=O)C2CC(=O)N(c3ccc(C)cc3)C2)CC1 (stereo not given) | 30% (active)
O=C(Nn1cnc2ccccc2c1=O)c1ccccc1 | 31.2% (active)
Cc1c(C)c2c(OCC(=O)N[C@@H](C(=O)O)c3ccccc3)cc3c(c2oc1=O)CCC(C)(C)O3 | 30.5% (active)
Clc1ccccc1CSc1nnc(-c2ccco2)c(-c2ccco2)n1 | 34.6% (active)
CC(C)N(C(=O)Cn1cc(SCC(=O)N2CCCC2)c2ccccc21)C(C)C | 13.5% (inactive)

Compound | inhibition
CCOC(=O)c1cc2sccc2n1Cc1ccc(C#N)cc1 | 31.1% (active)
COc1ccccc1CC(=O)NCCc1c[nH]c2ccccc12 | -11.6% (inactive)
O=C1C=C(c2cccc(Cl)c2O)C[C@@H](c2ccc(F)cc2)C1 | 6% (inactive)
O=C(COC(=O)c1cccc(Cl)c1)NC1CCCCCCC1 | 4.87% (inactive)
Cc1ccc(NC(=O)c2cccc(S(=O)(=O)N3CCCc4ccccc43)c2)nc1 | 7.09% (inactive)
COc1cccc(NC(=O)COC(=O)/C=C/c2ccco2)c1 | 13.2% (inactive)
O=C(Nc1ccc(S(=O)(=O)N2CCOCC2)cc1)c1ccc2ncsc2c1 | 16.7% (inactive)
CC(CCc1ccc(O)cc1)NCc1ccc(Cl)cc1Cl (stereo not given) | 57% (active)
CCOc1ccc(S(=O)(=O)N2CCC(C(=O)NCC(=O)Nc3cccc(Cl)c3C)CC2)cc1 | 0.735% (inactive)
COCCN(CCOC)C(=S)Nc1ccccc1Cl | 3.22% (inactive)
CC(C(=O)NC1CCCC1)N1CCN(S(=O)(=O)c2ccccc2Cl)CC1 (stereo not given) | 10.1% (inactive)
CC(Oc1ccc(Br)cc1)C(=O)NC1CCCCCC1 (stereo not given) | -1.39% (inactive)
Cc1ccc(CN2CCN(/N=C/c3ccco3)CC2)c(C)c1 | -9.84% (inactive)
CCc1ccccc1NC(=O)CN(C)C(=O)c1cc(C2CC2)nn1-c1ccccc1 | 2.39% (inactive)
Cc1cccc(C(=O)NCc2nnc(SC(C)C(=O)Nc3nnc(C)s3)n2C)c1 (stereo not given) | 8.11% (inactive)
COc1ccc(S(=O)(=O)N(CC(=O)N/N=C/c2ccccc2C(=O)O)c2ccccc2OC)cc1 | 1.95% (inactive)
Cc1ccc(NC(=O)NC(=O)c2ccccc2)cc1F | -2% (inactive)
CC(C)(C)SCCNC(=O)c1cccc([N+](=O)[O-])c1 | 7.44% (inactive)
CCc1ccc(OCC(O)CN2CCN(CCO)CC2)cc1 (stereo not given) | -7.21% (inactive)
CC(=O)NC1CC2CCCC(C1)N2CC(=O)Nc1ccccc1 (stereo not given) | 14.7% (inactive)
Brc1ccccc1CN1CCC(Cc2ccccc2)CC1 | 17.7% (inactive)
COc1ccccc1N1CCN(C(=O)c2c(-c3c(Cl)cccc3Cl)noc2C)CC1 | 40% (active)
CCN(CC)CCNC(=O)c1ccc(NS(=O)(=O)c2ccc3c(c2)OCCO3)cc1 | 1.77% (inactive)

Compound | inhibition
Cc1ccc(CC(=O)Nc2ccc(S(=O)(=O)N3CCOCC3)cc2)cc1C | 19% (inactive)
O=C(CCN1CCN(c2ccccc2)CC1)NNC(=S)Nc1ccccc1 | 61.2% (active)
CC1CC(C)CN(C(=O)COC(=O)c2ccc3ncsc3c2)C1 (stereo not given) | -13.9% (inactive)
O=C(C(NS(=O)(=O)c1cccc2nsnc12)c1ccccc1)N1CCN(c2ccccc2)CC1 (stereo not given) | 1.2% (inactive)
Cc1nnsc1C(=O)N/N=C/c1ccccc1Cl | -8.27% (inactive)
O=C(c1ccncc1)N1CCN(S(=O)(=O)c2cccc([N+](=O)[O-])c2)CC1 | 4.87% (inactive)
O=c1cc(CN2CCN(c3cccc(Cl)c3)CC2)c2cc3c(cc2o1)CCCC3 | -7.58% (inactive)
O=C(Nc1nnc(CCc2ccccc2)s1)C1CCCO1 (stereo not given) | -19.8% (inactive)
Cc1ccc(S(=O)(=O)N2CCN(C(=O)CSc3cc(C)ccc3C)CC2)c(C)c1 | 12.2% (inactive)
COc1ccc(-c2cc(C(=O)N(C)CC(=O)Nc3ccccc3Cl)c3ccccc3n2)cc1OC | 1.05% (inactive)
CC(=O)N1c2ccc(S(=O)(=O)N(C)CC(=O)N(C)Cc3ccccc3)cc2CC1C (stereo not given) | 36.2% (active)
Cc1nnc(NC(=O)CSc2nc(C3CCCCC3)nc3ccccc23)s1 | 35.4% (active)
O=C(CSc1nc2ccccc2[nH]1)N/N=C/C=C\c1ccccc1[N+](=O)[O-] | -1.1% (inactive)
CCCn1nc(C(=O)Nc2ccc3nc(C)sc3c2)c2ccccc2c1=O | 31% (active)
COC(=O)[C@H]1[C@H]2C[C@H]3c4[nH]c5ccccc5c4CCN3C[C@@H]2CC[C@@H]1O | -5.26% (inactive) and 43.4% (active)
O=C(NCCC1CCCCN1S(=O)(=O)c1cccs1)C(=O)Nc1ccc(F)cc1F (stereo not given) | 7.7% (inactive)
Cc1ccc(S(=O)(=O)N(C)C)cc1NC(=O)C(C)OC(=O)c1ccc2ccccc2n1 (stereo not given) | 5.2% (inactive)
CN(CC(=O)NCc1ccc2c(c1)OCO2)CC(=O)Nc1ccc(F)c(F)c1F | -25.8% (inactive)
CCO[C@H]1OC(C(=O)N2CCOCC2)=C[C@@H](c2ccc3c(c2)OCO3)[C@@H]1CCCO | 2.11% (inactive)
OCCC1CN(Cc2cccc(O)c2)CCN1CCc1ccccc1 (stereo not given) | 54.8% (active)
CN1C(C(=O)NCC2CC2)CC2Cn3c(nc4ccccc43)C21 (stereo not given) | 6.56% (inactive)
Cc1ccc2nc(NC(=O)CSc3nc(=O)n(CCCN(C)C)c4c3CCC4)sc2c1 | 7.56% (inactive)
COc1cc(CNCc2cccs2)cc(Br)c1OC | -4.22% (inactive)

Compound | inhibition
Cc1ccc(OCCC(=O)OCC(=O)N2c3ccccc3NC(=O)C2(C)C)cc1 | 21.8% (inactive)
OCCNCc1cccc(OCc2ccccc2Cl)c1 | 1.43% (inactive)
Cc1oc(-c2ccccc2F)nc1CS(=O)CC(=O)NCCN1CCCCC1C (stereo not given) | -10.8% (inactive)
Cc1ccc(S(=O)(=O)NCCC(=O)NNC(=O)C2COc3ccccc3O2)cc1 (stereo not given) | -0.636% (inactive)
COc1ccc(CNC(=O)COC(=O)c2c(C)nn(-c3ccccc3)c2C)cc1OC | 5.14% (inactive)
Cc1c(Cl)cccc1NC(=S)NCc1ccc2c(c1)OCO2 | -3.97% (inactive)
Cc1cc(NC(=O)Nc2ccccc2)n(-c2ccccc2)n1 | 31.4% (active)
CCCc1nc2ccccc2c(C(=O)OCc2nnc(-c3cc(OC)c(OC)c(OC)c3)o2)c1CC | 38% (active)
Cc1ccc2[nH]c3c(c2c1)CN(C(=O)CN1CCN(c2ccccc2)CC1)CC3 | 4.69% (inactive)
CCn1nc(C(=O)NNC(=O)C2CSC3(C)CCC(=O)N23)c2ccccc2c1=O (stereo not given) | -19.4% (inactive)
CC1(C)O[C@@H]2[C@H](O1)[C@@H](COS(=O)(=O)O)O[C@H]2n1cnc2c(=O)[nH]cnc21 | 10.8% (inactive)
CNCC(O)c1ccc(O)c(O)c1 (stereo not given) | 84.7% (active)
Cc1ccc2nnn(Cc3cccc(C(C)(C)C)c3O)c2c1 | 6.04% (inactive)
Cc1cccc(NS(=O)(=O)c2cccc(C(=O)NNC(=O)c3ccccc3O)c2)c1 | -12.1% (inactive)
CSc1ccccc1NC(=O)COC(=O)CCCOc1ccc(C)cc1 | 5.07% (inactive)
Cc1ccc(C(CC(=O)O)NC(=O)c2ccc(S(=O)(=O)N3CCCC3)cc2)cc1 (stereo not given) | 8.12% (inactive)
CCCCN1C(=O)C(=O)N(CC(=O)Nc2cccc(C(C)=O)c2)C1=O | 2.29% (inactive)
C/C(=N/NC(=O)c1ccc(NC(=O)c2ccc(F)cc2)cc1)c1ccccc1 | 14.8% (inactive)
COc1ccc(CN2CCN(C(=O)c3cc(C4CC4)nn3-c3ccccc3)CC2)cc1F | -4.93% (inactive)
O=C(Nc1ccc2c(c1)OCO2)C1CC1(Cl)Cl (stereo not given) | 4.68% (inactive)
CCOc1ccc(C(=O)NCC(=O)N2CCN(c3ccc(C(F)(F)F)cn3)CC2)cc1 | -6.45% (inactive)
